In PubChem BioAssay (NCI):
Compounds without any hit were thinned out: in the full panel of roughly 83,000, 20% have a hit.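 48-hour exposure, single concentration, 96-well plates; percent growth endpoint where 0 means no net growth. Active: below 10.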 Unmarked numbers belong to inactive results. The source made the active and inactive calls.

How the values were obtained:
Test in all cases: NCI-60 one-dose screen, 48 h (100 = growth as untreated, 0 = no growth, -100 = all killed)
Conditions in all cases: 10 µM
HCT-15 colon = test system: HCT-15 colon
HT29 colon = test system: HT29 colon
SNB-75 CNS = test system: SNB-75 CNS
SNB-19 CNS = test system: SNB-19 CNS
U251 CNS = test system: U251 CNS
PC-3 prostate = test system: PC-3 prostate
SK-MEL-5 melanoma = test system: SK-MEL-5 melanoma
UACC-62 melanoma = test system: UACC-62 melanoma
LOX IMVI melanoma = test system: LOX IMVI melanoma
SK-MEL-28 melanoma = test system: SK-MEL-28 melanoma

SMILES	growth (HCT-15 colon)	growth (HT29 colon)	growth (SNB-75 CNS)	growth (SNB-19 CNS)	growth (U251 CNS)	growth (PC-3 prostate)	growth (SK-MEL-5 melanoma)	growth (UACC-62 melanoma)	growth (LOX IMVI melanoma)	growth (SK-MEL-28 melanoma)
CCOC(=O)CNC(=O)Nc1ccc(Oc2ccc(NC(=O)NCC(=O)OCC)cc2)cc1	99.2%	107%	74.4%	104%	93.8%	86.9%	97.1%	92.4%	91.9%	91%
CCN1CCOC1C(C)C (stereo not given)	105%	99.3%	99.8%	113%	102%	93.4%	106%	105%	102%	108%
N#CCC1CCCC1	99.7%	105%	78.7%	98.8%	97.4%	87.9%	104%	99.4%	97.2%	97.6%
CC(C)/C(=N/O)c1ccccc1	110%	97.4%	94.5%	102%	112%	102%	104%	107%	94.5%	113%
CN(C)c1ccc2c(c1)OC(N)=C(C#N)C2c1ccc2c(c1)CCCN2C (stereo not given)	15.8%	10.5%	42.7%	33.3%	19.5%	27.3%	21.4%	34.4%	42%	61.5%
CC(C)c1[nH]nc2c(NCc3ccc(-c4ccccn4)cc3)nc(SCCN(C)C)nc12	6.46% (active)	-15.7% (active)	-55.9% (active)	13.7%	7.48% (active)	2.89% (active)	1.36% (active)	-37.2% (active)	-7.56% (active)	5.17% (active)
COc1cc(NS(C)(=O)=O)ccc1Nc1c2ccc(Cl)cc2nc2c(OC)cccc12	-15.4% (active)	-37.3% (active)	-13.4% (active)	32.8%	5.31% (active)	31.9%	0.832% (active)	-8.98% (active)	-58.7% (active)	52.4%
COc1ccc(/C=C2\CCC3C(CCCC34OCCO4)C2=O)cc1 (stereo not given)	66.2%	80.1%	105%	90.1%	99.2%	86.4%	87.3%	81%	80.8%	95.1%
COc1ccc(CSc2nc3cc(OC)c(OC)cc3c(=O)n2-c2ccc(OC)cc2OC)cc1	80.6%	88%	90.3%	79.6%	85.9%	55.6%	80.5%	80.2%	83.4%	102%
CC(=O)[C@H]1CC[C@H]2[C@@H]3CC[C@@H]4CC=C(C=O)C[C@]4(C)[C@H]3CC[C@]12C	96.7%	90.7%	80.5%	97.8%	88.5%	78.5%	90.3%	79.1%	93.7%	93.9%
CC(C)OCc1cc(CN2CCN(c3cccc(Cl)c3)CC2)c(O)c2ncccc12	4.08% (active)	-17.1% (active)	-25.3% (active)	19.6%	-37.8% (active)	-0.0543% (active)	-85.2% (active)	-61.2% (active)	-73.3% (active)	-2.34% (active)
COc1ccc(C(=O)c2sc3nc(-c4cccs4)ccc3c2N)cc1OC	37.4%	14%	52.1%	71.7%	59%	39%	24.3%	59%	55%	59.2%
Cc1ccc(-c2cc(C(=O)Nc3ccc(S(=O)(=O)N4CCCCC4)cc3)[nH]n2)c(O)c1	23.5%	2.87% (active)	81.6%	69%	39.3%	51.8%	24.8%	36.2%	54.3%	78.7%
COc1ccc2c(c1)/C(=C/c1cc(OC)c(OC)c(OC)c1)C(=O)N2C	12.6%	11.8%	-14.6% (active)	4.75% (active)	5.64% (active)	38.3%	-12.7% (active)	18.9%	10.8%	28.8%
CC(CNC(Cc1ccccc1)c1ccccc1)NC(Cc1ccccc1)c1ccccc1 (stereo not given)	30.6%	4% (active)	68.9%	61.7%	34.3%	40.7%	14.2%	61.4%	-5.75% (active)	64.2%
O=NN(CCCl)C(=O)Nc1ccc(NC(=O)N(CCCl)N=O)cc1	94.5%	115%	64%	68.6%	55.7%	86.5%	97.1%	63.9%	58.5%	98.8%
CCN(CC)CC(O)CNc1ccnc2cc(Cl)c(Cl)cc12 (stereo not given)	69.5%	77.6%	92.9%	110%	75.4%	80%	84.7%	92.8%	73.9%	97.6%
O=C(Nc1cccc(F)c1)Nc1cccc(Cl)c1	82.9%	90.9%	89.1%	99.9%	90.5%	65.5%	91.5%	77.1%	106%	98.9%
Cc1ccc2nc3[nH]c(=O)[nH]c(=O)c3c(N)c2c1	84%	83.3%	90%	86.2%	89.1%	85.6%	84%	47.3%	75.2%	98.3%
COc1ccc(-c2nc(-c3nc4ccc(C)cc4[nH]3)c3ccccn23)cc1	33.7%	21.9%	66.6%	55.3%	42.6%	25.3%	39.9%	47%	46%	84.6%
COc1cc(/C=C/C(=O)c2cc(-c3ccc(F)cc3)ccc2O)cc(OC)c1OC	84.2%	87.1%	91.9%	86.8%	79.9%	54.6%	48.1%	58.5%	48.9%	100%

SMILES	growth (HCT-15 colon)	growth (HT29 colon)	growth (SNB-75 CNS)	growth (SNB-19 CNS)	growth (U251 CNS)	growth (PC-3 prostate)	growth (SK-MEL-5 melanoma)	growth (UACC-62 melanoma)	growth (LOX IMVI melanoma)	growth (SK-MEL-28 melanoma)
COc1ccc(C2C=C(c3ccc(OC)c(OC)c3)N=C3SC=CN32)c(Br)c1 (stereo not given)	41.9%	33.7%	85.5%	73%	43.7%	48.9%	63.6%	68.9%	23.3%	89.8%
O=C(Nc1cccc([N+](=O)[O-])c1)NN1CCCCCC1	90.4%	107%	105%	95.6%	87.2%	83.1%	96%	76.2%	97.2%	112%
Nc1c(C(=O)NC2CCCCC2)sc2nc3c(cc12)C(=O)CCC3	85.8%	110%	95%	97.2%	93.6%	92.4%	95%	91%	103%	94.8%
COc1ccc(C2C=C(c3ccc(Cl)cc3)N=C3SC=CN32)c(Br)c1 (stereo not given)	74%	65.2%	63.6%	66.9%	70.2%	45.2%	88.6%	75.2%	71.2%	63.5%
COc1ccc(-c2csc(NC(=O)CO[N+](=O)[O-])n2)cc1	104%	105%	96.1%	102%	98.6%	80.7%	30.3%	101%	88%	105%
Nc1ccc2c(c1)Cc1cc(N)c(Cl)cc1-2	100%	101%	86.7%	92.9%	93.2%	95.7%	93.9%	83.9%	104%	103%
COc1ccc(-c2cn[nH]c2-c2cc(OC)c(OC)c(OC)c2)cc1	10.8%	3.22% (active)	44.7%	45.5%	16.2%	14.1%	-17.1% (active)	38%	27.3%	43.6%
N#CN1CC[C@H](C(=O)Nc2ncc(-c3ccccc3)s2)C1	3.19% (active)	-35.6% (active)	-43.8% (active)	12.4%	2.64% (active)	11.1%	-56% (active)	-37.1% (active)	4.1% (active)	5.29% (active)
CCOC(=O)[C@@H]1[C@H](c2ccccc2)[C@H]([N+](=O)[O-])[C@H](c2cn(-c3ccccc3)nc2C)N1Cc1ccccc1	43%	76.4%	81.5%	77.7%	51.2%	46%	76.3%	60.9%	65.6%	85.4%
Cc1cnc(C=O)c2cccc([N+](=O)[O-])c12	70.7%	79.1%	69.6%	99.2%	91.9%	79.9%	95.5%	103%	72.1%	111%
O=C(Nc1ccc(OS(=O)(=O)Cc2ccccc2)cc1)C12CC3CC(CC(C3)C1)C2	56.8%	9.75% (active)	114%	91.4%	67.7%	55.6%	63.3%	81.6%	68%	103%
C=CCN1C(=O)/C(=C\c2ccc3c(c2)CCC3)SC1=S	98.8%	97.4%	99.9%	94.2%	100%	107%	99.6%	99.2%	98.5%	113%
CCCCCCCCCCCCCCCCCBr	102%	97.5%	84.3%	95.9%	103%	92.6%	98.9%	104%	101%	108%
O=C(NCc1cn(Cc2cccc(Oc3ccccc3)c2)nn1)c1cccnc1Nc1ccccc1	30.7%	47.8%	54.2%	67.1%	42.2%	44.5%	40.8%	53.5%	45.1%	47.8%
CCCCCCCCCCCC(c1ccccc1)N(C)C (stereo not given)	95.6%	86.3%	89.5%	95.1%	95.6%	78.1%	97%	94.9%	92.7%	99%
O=C(Nc1cccc(-c2nc3ccccc3[nH]2)c1)c1cccc(NC(=O)c2ccco2)c1	50.9%	27.6%	72.2%	89.4%	61.8%	68.5%	43.4%	-71.7% (active)	41.8%	30.3%
N=C(N)c1ccc(-c2ccc(-c3ccccc3)s2)cc1F	-77.1% (active)	-89.8% (active)	-92.4% (active)	-75.9% (active)	-94.5% (active)	-88% (active)	-97% (active)	-93.1% (active)	-81.4% (active)	-96.2% (active)
CC(=O)Nc1ccc(Sc2ccc(NC(C)=O)cc2)cc1	98.9%	91.2%	84.1%	106%	95.9%	65.5%	105%	96.5%	96.3%	102%
NCCNc1ccc2cc(-c3nc4ccccc4[nH]3)c(=O)oc2c1	79.4%	108%	85.1%	105%	94.9%	79.7%	93.5%	87.4%	85%	93.7%
COc1cc(C2C=C(c3ccc(Cl)c(Cl)c3)N=C3SC(C)=CN32)cc(OC)c1OC (stereo not given)	64.8%	53.1%	81.7%	79.5%	51.2%	59.2%	83.9%	85.8%	41.3%	102%
